We go through 37 compounds from PubChem BioAssay (NCI).

Compounds without any hit were thinned out: in the full panel of roughly 83,000, 20% have a hit.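 Values shown are percent growth following 48 h exposure of cells in 96-well plates to a single concentration of compound; below 10 was considered active.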 A number with no mark means an inactive call. Activity calls are given as the source filed them.

One test deals with OVCAR-8 ovarian. As to the kind of experiment: NCI-60 one-dose screen, 48 h (100 = growth as untreated, 0 = no growth, -100 = all killed). The settings on record: 10 µM unless noted.
Turning to `CN(C)c1ccc2nc3ccc(=[N+](C)C)c([N+](=O)[O-])c-3sc2c1`, the growth is 12.7%.

`COc1cc(C(=O)/C=C/c2c(Cl)nc3sccn23)cc(OC)c1OC`: the growth was 85.9%.

For the compound `CNc1ccc(Nc2cccc(C)c2)c2c1C(=O)c1ccccc1C2=O`, the growth was 99.6%.

With `Cc1cc(O)c(C2=NN(c3ccc(S(N)(=O)=O)cc3)C(c3ccccc3O)C2)cc1Cl` (centres undefined), the growth is 4.04% (active).

On to `CCN1C(=O)N(CC)C2Nn3c(s/c(=C4\C(=O)N(CCC(C)C)c5ccccc54)c3=O)=NC21` (centres undefined), for which the growth is 86%.

Consider `C=C(C)[C@@H]1CC[C@]2(N=C=O)CC[C@]3(C)[C@H](CC[C@@H]4[C@@]5(C)Cc6c([nH]c7ccccc67)C(C)(C)[C@@H]5CC[C@]43C)[C@@H]12`, for which the growth was 70.7%.

In the case of `O=C1CSC(c2c(Cl)cccc2Cl)N1c1nc(Cl)cc(=O)[nH]1` (centres undefined), the growth was 107%.

On to `COc1ccc(OC)c(/C=C/C(=O)N/N=C/c2ccccc2)c1`, for which the growth is 54.8%.

On to `Oc1ccc(-c2nc3ccc4[nH]ncc4c3c3c2CCCC3)c2cccnc12`, for which the growth was 9.31% (active).

In the case of `Cc1cc(O)c(C2=NN(c3ccc(S(N)(=O)=O)cc3)C(/C=C/c3ccccc3)C2)cc1Cl` (centres undefined), the growth is 38.6%.

Regarding `COc1ccc(C2=Nn3c(nnc3-c3cc(Cl)cc(Cl)c3Cl)SC2)cc1`, the growth was 19.5%.

On to `O=S(=O)(NCCCNc1cc(-c2c(-c3cccc(O)c3)nc3sccn23)ccn1)c1cccc2ccccc12`, for which the growth was 19%.

As to `c1cc(-c2nnc(SSc3ncnc4nc[nH]c34)o2)ccn1`, the growth is 20.4%.

Regarding `CC[C@H](C)C(=O)O[C@H]1CCC=C2C=C[C@H](C)[C@H](CC[C@@H]3CC=CC(=O)O3)[C@H]21`, the growth was 82%.

As to `COc1cc(CCC[P+](c2ccccc2)(c2ccccc2)c2ccccc2)c(OC)c(OC)c1OC`, the growth was 85.6%.

For the compound `COc1ccc(C(=O)/C=C/c2sc(Cl)nc2Cl)cc1`, the growth was 22.9%.

For the compound `COc1ccc(C(=S)N2CCN(c3cccc(C)c3)CC2)cc1OC`, the growth was 76.6%.

`Cc1cc2nc3ccc(N=Nc4ccc(N(C)C)cc4)cc3n(-c3ccccc3)c-2cc1=N`: the growth is -22% (active).

Consider `CC(=O)CC(c1cccs1)c1c(-c2ccccc2)[nH]c2ccccc12` (centres undefined), for which the growth is 92.5%.

With `COc1ccc(-n2c(N)c(-c3nc4ccccc4[nH]3)cc(C#N)c2=O)cc1`, the growth is 69.8%.

Take `Cc1ncc(C(=O)Nc2ccc(CN3CCN(C)CC3)c(C(F)(F)F)c2)cc1C#Cc1ccc(N)nc1`: the growth was 19.8%.

On to `COC(=O)/C=C1\S/C(=N\Nc2ccc([N+](=O)[O-])cc2[N+](=O)[O-])N(C2CCCCC2)C1=O`, for which the growth is 35.4%.

With `COc1c(B(O)O)cc(F)cc1-c1nc2ccc3[nH]ncc3c2c2c1CCCC2`, the growth was 16.1%.

Regarding `CCCCCCN1C(=O)/C(=c2\sc3n(c2=O)C2C(NN=3)N(CC)C(=O)N2CC)c2ccccc21` (centres undefined), the growth is -22.3% (active).

With `S=c1nc(-c2ccccc2)oc(=NC2CCCCC2)n1C1CCCCC1`, the growth is 32.2%.

Take `CNC(=O)c1[nH]cc(-c2ccccc2)c1-c1cc(OC)c2c(c1OC)OCO2`: the growth is 100%.

As for `CCCCCCN(CCCCCC)c1ccc(/C=C2/SC(=O)NC2=O)c(C)c1`, the growth is 80.6%.

With `CC(=O)OC[C@H]1OC(Sc2sc(C(=O)c3ccc(Br)cc3)c(N)c2-c2nc3ccccc3s2)[C@H](OC(C)=O)[C@@H](OC(C)=O)[C@H]1OC(C)=O` (some centres undefined), the growth is 80.3%.

Regarding `N#Cc1ccc(NC(=O)c2sc3nc4c(cc3c2N)C(=O)CCC4)cc1`, the growth was 105%.

As to `NS(=O)(=O)c1ccc(-n2nc(-c3ccc(Cl)cc3)c3ccccc3c2=O)cc1`, the growth is 96.9%.

Take `COc1cccc(OC)c1C(=O)N[C@@H]1C(=O)N2[C@@H]1SC(C)(C)[C@@H]2C(=O)O`: the growth was 107%.

With `N/C(=N\c1nc2ccccc2s1)NC(=O)Nc1cccc2ccccc12`, the growth was 32.9%.

Turning to `COc1ccc(/C=C/c2c(C(=O)/C=C/c3ccc(C(F)(F)F)cc3)c(C)nc3ccccc23)cc1`, the growth was 9.68% (active).

Regarding `COc1c(B(O)O)cc(C)cc1-c1nc2ccc3[nH]ncc3c2c2c1CCCC2`, the growth was 53.3%.

In the case of `COc1cc(C(=O)c2cc(C)c3[nH]c4ccc(O)cc4c3c2C)cc(OC)c1OC`, the growth was 27.3%.

On to `COc1ccc(/C=C/c2c(C(=O)/C=C/c3ccc(Cl)cc3)c(C)nc3ccccc23)cc1`, for which the growth was 20.9%.

As for `O=c1ccc(N=Nc2ccc([N+](=O)[O-])cc2)ccc1O`, the growth was 9.9% (active).

A further test deals with OVCAR-5 ovarian. The description is as above. The settings on record: 10 µM unless noted.
For the compound `CN(C)c1ccc2nc3ccc(=[N+](C)C)c([N+](=O)[O-])c-3sc2c1`, the growth was -7.81% (active).

`COc1cc(C(=O)/C=C/c2c(Cl)nc3sccn23)cc(OC)c1OC`: the growth was 92.6%.

As for `CNc1ccc(Nc2cccc(C)c2)c2c1C(=O)c1ccccc1C2=O`, the growth is 91.4%.

Take `Cc1cc(O)c(C2=NN(c3ccc(S(N)(=O)=O)cc3)C(c3ccccc3O)C2)cc1Cl` (centres undefined): the growth is -15.1% (active).

On to `CCN1C(=O)N(CC)C2Nn3c(s/c(=C4\C(=O)N(CCC(C)C)c5ccccc54)c3=O)=NC21` (centres undefined), for which the growth was 102%.

`C=C(C)[C@@H]1CC[C@]2(N=C=O)CC[C@]3(C)[C@H](CC[C@@H]4[C@@]5(C)Cc6c([nH]c7ccccc67)C(C)(C)[C@@H]5CC[C@]43C)[C@@H]12`: the growth was 92.9%.

Consider `O=C1CSC(c2c(Cl)cccc2Cl)N1c1nc(Cl)cc(=O)[nH]1` (centres undefined), for which the growth is 94.4%.

For `COc1ccc(OC)c(/C=C/C(=O)N/N=C/c2ccccc2)c1`, the growth was 85%.

Take `Oc1ccc(-c2nc3ccc4[nH]ncc4c3c3c2CCCC3)c2cccnc12`: the growth is 21.9%.

Turning to `Cc1cc(O)c(C2=NN(c3ccc(S(N)(=O)=O)cc3)C(/C=C/c3ccccc3)C2)cc1Cl` (centres undefined), the growth is 51%.

Turning to `COc1ccc(C2=Nn3c(nnc3-c3cc(Cl)cc(Cl)c3Cl)SC2)cc1`, the growth was 6.36% (active).

As for `O=S(=O)(NCCCNc1cc(-c2c(-c3cccc(O)c3)nc3sccn23)ccn1)c1cccc2ccccc12`, the growth is 102%.

For the compound `c1cc(-c2nnc(SSc3ncnc4nc[nH]c34)o2)ccn1`, the growth was 39.7%.

For the compound `CC[C@H](C)C(=O)O[C@H]1CCC=C2C=C[C@H](C)[C@H](CC[C@@H]3CC=CC(=O)O3)[C@H]21`, the growth was 112%.

As for `COc1cc(CCC[P+](c2ccccc2)(c2ccccc2)c2ccccc2)c(OC)c(OC)c1OC`, the growth is 79.6%.

For `COc1ccc(C(=O)/C=C/c2sc(Cl)nc2Cl)cc1`, the growth is 47.1%.

Take `COc1ccc(C(=S)N2CCN(c3cccc(C)c3)CC2)cc1OC`: the growth was 93.4%.

On to `Cc1cc2nc3ccc(N=Nc4ccc(N(C)C)cc4)cc3n(-c3ccccc3)c-2cc1=N`, for which the growth is -78.5% (active).

For the compound `CC(=O)CC(c1cccs1)c1c(-c2ccccc2)[nH]c2ccccc12` (centres undefined), the growth is 99.8%.

Regarding `COc1ccc(-n2c(N)c(-c3nc4ccccc4[nH]3)cc(C#N)c2=O)cc1`, the growth is 99%.

As to `Cc1ncc(C(=O)Nc2ccc(CN3CCN(C)CC3)c(C(F)(F)F)c2)cc1C#Cc1ccc(N)nc1`, the growth was 10.4%.

Regarding `COC(=O)/C=C1\S/C(=N\Nc2ccc([N+](=O)[O-])cc2[N+](=O)[O-])N(C2CCCCC2)C1=O`, the growth is 84.3%.

For the compound `COc1c(B(O)O)cc(F)cc1-c1nc2ccc3[nH]ncc3c2c2c1CCCC2`, the growth was 15.4%.

`CCCCCCN1C(=O)/C(=c2\sc3n(c2=O)C2C(NN=3)N(CC)C(=O)N2CC)c2ccccc21` (centres undefined): the growth is 32.4%.

For `S=c1nc(-c2ccccc2)oc(=NC2CCCCC2)n1C1CCCCC1`, the growth is 86.2%.

As to `CNC(=O)c1[nH]cc(-c2ccccc2)c1-c1cc(OC)c2c(c1OC)OCO2`, the growth is 101%.

Take `CCCCCCN(CCCCCC)c1ccc(/C=C2/SC(=O)NC2=O)c(C)c1`: the growth is 109%.

`CC(=O)OC[C@H]1OC(Sc2sc(C(=O)c3ccc(Br)cc3)c(N)c2-c2nc3ccccc3s2)[C@H](OC(C)=O)[C@@H](OC(C)=O)[C@H]1OC(C)=O` (some centres undefined): the growth is 105%.

Consider `N#Cc1ccc(NC(=O)c2sc3nc4c(cc3c2N)C(=O)CCC4)cc1`, for which the growth is 89.2%.

As to `NS(=O)(=O)c1ccc(-n2nc(-c3ccc(Cl)cc3)c3ccccc3c2=O)cc1`, the growth was 93.7%.

As for `COc1cccc(OC)c1C(=O)N[C@@H]1C(=O)N2[C@@H]1SC(C)(C)[C@@H]2C(=O)O`, the growth was 110%.

For `N/C(=N\c1nc2ccccc2s1)NC(=O)Nc1cccc2ccccc12`, the growth was 41.1%.

`COc1ccc(/C=C/c2c(C(=O)/C=C/c3ccc(C(F)(F)F)cc3)c(C)nc3ccccc23)cc1`: the growth was -33.6% (active).

Consider `COc1c(B(O)O)cc(C)cc1-c1nc2ccc3[nH]ncc3c2c2c1CCCC2`, for which the growth is 89.3%.

Regarding `COc1cc(C(=O)c2cc(C)c3[nH]c4ccc(O)cc4c3c2C)cc(OC)c1OC`, the growth is 38.9%.

Take `COc1ccc(/C=C/c2c(C(=O)/C=C/c3ccc(Cl)cc3)c(C)nc3ccccc23)cc1`: the growth is 16.9%.

Take `O=c1ccc(N=Nc2ccc([N+](=O)[O-])cc2)ccc1O`: the growth was 48.5%.
